This is an account of results in PubChem BioAssay AID892 (National Center for Advancing Translational Sciences (NCATS), 2007).

The campaign covered roughly 75,000 compounds. About 20 (0.03%) were called active. Calls follow the shape of the dose curve; as a rule, active = well fitted inhibition curve with a large enough effect; inconclusive = small, poorly fitted or top-dose-only effect; inactive = no such curve, though single readings can be large or run the other way. These entries were drawn from the full list.

Sequence of Breast cancer type 1 susceptibility protein (Homo sapiens) (P38398 whole entry, looked up): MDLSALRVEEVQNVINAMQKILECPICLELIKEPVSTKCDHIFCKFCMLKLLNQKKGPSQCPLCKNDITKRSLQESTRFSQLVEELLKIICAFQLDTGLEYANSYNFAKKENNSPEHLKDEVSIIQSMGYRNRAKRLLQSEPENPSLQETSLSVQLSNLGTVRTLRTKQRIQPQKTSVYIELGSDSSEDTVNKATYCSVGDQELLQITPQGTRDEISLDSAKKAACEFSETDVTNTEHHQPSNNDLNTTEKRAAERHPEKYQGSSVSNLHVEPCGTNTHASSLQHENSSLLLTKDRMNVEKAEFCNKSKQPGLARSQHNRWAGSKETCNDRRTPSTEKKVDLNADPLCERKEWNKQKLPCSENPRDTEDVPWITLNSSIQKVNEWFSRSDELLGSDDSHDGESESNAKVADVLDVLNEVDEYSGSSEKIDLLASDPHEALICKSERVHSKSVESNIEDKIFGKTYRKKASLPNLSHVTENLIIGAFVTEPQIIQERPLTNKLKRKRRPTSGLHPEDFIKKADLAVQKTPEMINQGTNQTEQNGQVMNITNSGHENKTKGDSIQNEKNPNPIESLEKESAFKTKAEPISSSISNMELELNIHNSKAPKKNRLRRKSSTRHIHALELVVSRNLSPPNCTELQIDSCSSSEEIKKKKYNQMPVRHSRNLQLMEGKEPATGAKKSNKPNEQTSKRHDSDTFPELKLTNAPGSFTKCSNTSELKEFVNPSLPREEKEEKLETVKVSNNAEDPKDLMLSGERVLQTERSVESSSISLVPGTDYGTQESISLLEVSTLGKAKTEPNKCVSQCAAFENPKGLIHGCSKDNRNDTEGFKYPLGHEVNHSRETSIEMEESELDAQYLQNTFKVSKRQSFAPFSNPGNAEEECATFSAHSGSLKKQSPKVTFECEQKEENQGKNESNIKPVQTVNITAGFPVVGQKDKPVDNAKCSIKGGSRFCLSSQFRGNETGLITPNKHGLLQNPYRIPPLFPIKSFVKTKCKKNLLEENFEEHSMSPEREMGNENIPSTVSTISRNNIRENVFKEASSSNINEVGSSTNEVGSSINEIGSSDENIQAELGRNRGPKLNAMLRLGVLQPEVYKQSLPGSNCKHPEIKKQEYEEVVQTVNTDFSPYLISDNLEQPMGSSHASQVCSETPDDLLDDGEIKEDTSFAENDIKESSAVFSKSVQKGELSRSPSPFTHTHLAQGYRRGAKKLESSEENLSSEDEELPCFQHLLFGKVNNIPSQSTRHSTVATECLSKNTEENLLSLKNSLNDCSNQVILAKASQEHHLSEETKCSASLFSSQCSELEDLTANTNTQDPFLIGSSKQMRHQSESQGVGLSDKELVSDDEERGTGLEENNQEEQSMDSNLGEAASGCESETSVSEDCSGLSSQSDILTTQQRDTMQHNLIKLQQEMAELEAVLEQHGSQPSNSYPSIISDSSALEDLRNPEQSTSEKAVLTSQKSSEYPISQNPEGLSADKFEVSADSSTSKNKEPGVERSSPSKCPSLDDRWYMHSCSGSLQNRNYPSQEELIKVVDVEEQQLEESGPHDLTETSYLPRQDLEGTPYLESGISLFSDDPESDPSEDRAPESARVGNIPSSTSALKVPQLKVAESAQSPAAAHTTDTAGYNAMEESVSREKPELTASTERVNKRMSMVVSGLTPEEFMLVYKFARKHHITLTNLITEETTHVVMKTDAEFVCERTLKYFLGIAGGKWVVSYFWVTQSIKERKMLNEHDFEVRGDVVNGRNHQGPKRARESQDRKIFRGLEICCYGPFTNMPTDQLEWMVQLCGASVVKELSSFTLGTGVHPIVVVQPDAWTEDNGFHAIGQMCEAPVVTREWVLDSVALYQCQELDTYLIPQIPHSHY

The target in the assay is Breast cancer type 1 susceptibility protein (Homo sapiens) (UniProt P38398). Put plainly: qHTS Assay for Inhibitors of BRCT-Phosphoprotein Interaction (Red Fluorophore). The following applies: BRCT-phosphopeptide binding, red fluorescence polarization; series mostly up to 76.9 µM. As for the experimental part:
NIH Molecular Libraries Screening Centers Network [MLSCN]
NIH Chemical Genomics Center [NCGC]
PI Name: Natarajan, Amarnath; University of Texas
A complex of BRCT (C-terminal portion of BRCA1, MW ~35 kDa, His-tagged) and fluorescently labeled pBACH1 phosphorylated 10 aa peptide fragment of BACH1, a helicase implicated in DNA repair, is incubated with library members. Inhibitors of BRCT-pBACH1 binding are detected by a decrease in the fluorescence polarization (FP) of the fluorophore. In order to minimize the effect of fluorescence artifacts and to increase the overall robustness of the screen, the compound library members were incubated in separate reactions with rhodamine-labeled probe-protein complexes. Protein and labeled probes were supplied by Dr. Amarnath Natarajan, Department of Pharmacology and Toxicology, University of Texas Medical Branch Galveston, TX.
Assay Buffer: 16mM Na2HPO4, 4 mM NaH2PO4, 150 mM NaCl, 1 mM EDTA, 1 mM DTT, 0.02% NaN3, and 0.01% Tween 20 at pH 7.3.
Assay Controls: 100 nM TAMRA labeled decapeptide dispensed into columns 3 and 4 to generate negative control (full inhibition of
binding, -100 % activity). 100 nM labeled decapeptide/100 nM protein in columns 1, 2, 5 - 48. Titration of unlabeled decapeptide control (from 10 mM, then 1:2 dilution in duplicate) pin-transferred to column 2, rows 1 to 16. Column 1 is neutral.
Three uL of reagents were dispensed to 1536-well Greiner black solid-bottom plates. Compounds and controls (23 nL) were transferred via Kalypsys PinTool. The plates were incubated for 12 min at room temperature, and then read on ViewLux (Perkin-Elmer) High-throughput CCD imager using BODIPY for the rhodamine-labeled decapeptide probe polarization filter sets. During dispense, reagent bottles were kept submerged into 4 deg C water bath and all liquid lines were covered with aluminum foil to minimize probe and protein degradation. All screening operations were performed on a Kalypsys robotic system (Kalypsys, Inc., San Diego, CA) containing one RX-130 and two RX-90 anthropomorphic robotic arms. The timing and order of assay plates passing through the screening system were adjusted such that each compound library plate was assayed against the fluorescein- and rhodamine-labeled assay systems at immediately adjacent time points.
With `COC(=O)[C@H](C)[C@H]1C[C@]1(C)[C@H](NC(=O)OCc1ccccc1)c1ccccc1`, the activity change, negative = inhibition entry was “inactive”.

Regarding `CN(c1ccccc1)c1ccc(/C=c2\s/c(=C(/C#N)C(=O)C(C)(C)C)n(Cc3ccco3)c2=O)cc1`, the activity change, negative = inhibition result was “inactive”.

Take `Cc1cccc(NC(=O)CSC(N)=O)c1C`: the activity change, negative = inhibition entry is “inactive”.

For `Cc1ccc(N)cc1-n1c(C)ccc1C`, the activity change, negative = inhibition result was “inactive”.

Take `CCCCOc1ccc(NC(=O)CSCC(=O)OCC)cc1`: the activity change, negative = inhibition result is “inactive”.

As to `CCOCCc1c(O)nc(SCC(=O)NCc2ccco2)[nH]c1=O`, the activity change, negative = inhibition result was “inactive”.

On to `Cc1cc(NS(=O)(=O)c2ccccc2)no1`, for which the activity change, negative = inhibition result was “inactive”.

`CCOC(=O)C1CCc2nc3ccccc3c(=O)n21` (centres undefined): the activity change, negative = inhibition entry was “inactive”.

As for `Cc1ccccc1N1CCN(S(=O)(=O)C[C@@]23CC[C@H](C[C@H]2NC(=O)[C@@H](N)CCS(C)(=O)=O)C3(C)C)CC1`, the activity change, negative = inhibition entry is “inactive”.

Turning to `CC(=O)N1CCN(c2ccc(NCc3ccc(C(C)C)cc3)cc2)CC1`, the activity change, negative = inhibition result is “inactive”.

As for `O=C(CC1(O)C(=O)N(CN2CCOCC2)c2ccccc21)c1ccccc1` (centres undefined), the activity change, negative = inhibition result is “inactive”.

As for `O=C(CCSc1ccccc1)NCCSc1ccccn1`, the activity change, negative = inhibition result was “inactive”.

With `Cc1cc(C)c2cc(CN(Cc3cccs3)Cc3nnnn3CC3CCCO3)c(=O)[nH]c2c1` (centres undefined), the activity change, negative = inhibition entry was “inactive”.

Regarding `N#CCC(=O)NC(=O)NCC1CC1`, the activity change, negative = inhibition result was “inactive”.

As to `O=C1Nc2ccccc2C12Nc1ccccc1S2` (centres undefined), the activity change, negative = inhibition entry is “inactive”.

On to `Cc1nc2ccc(C(=O)N3CCSCC3)cc2s1`, for which the activity change, negative = inhibition entry was “inactive”.

Regarding `CN1CCN(c2ncncc2-c2ccc(C(=O)N(C)C)cc2)CC1`, the activity change, negative = inhibition result is “inactive”.

`CC1(C)SC2C(NC(=O)COc3ccccc3)C(=O)N2C1C(=O)O` (centres undefined): the activity change, negative = inhibition result was “inactive”.

`CCn1cc(C(=O)N2CCN(C3CCCCC3)CC2)c2cc(OC)c(OC)cc2c1=O`: the activity change, negative = inhibition result was “inactive”.

With `CN1[C@@H]2CC[C@H]1CC(NC(=O)c1nn(C)c3ccccc13)C2` (some centres undefined), the activity change, negative = inhibition entry was “inactive”.

Consider `CC(C)(C)Oc1ncc(Br)c(OC(C)(C)C)n1`, for which the activity change, negative = inhibition result was “inactive”.

Take `C[N+](C)(C)CCCCCNCC12CC3CC(CC(C3)C1)C2`: the activity change, negative = inhibition result was “inactive”.

On to `CCCC(C(=O)N1CCOCC1)N1C(=O)C2C3C=CC(C3)C2C1=O` (centres undefined), for which the activity change, negative = inhibition entry is “inactive”.

Consider `CN1CCCC(OC(=O)COc2ccc(Br)cc2)C1` (centres undefined), for which the activity change, negative = inhibition result was “inactive”.

As to `CCC1=C(OC(=O)N(CC)CC)N2C(=O)OC(=NCCc3c[nH]c4ccccc34)[C@]2(C)[C@H]2C1=CC[C@H]1C(=O)N(CC)C(=O)[C@H]12`, the activity change, negative = inhibition entry is “inactive”.

With `COC(=O)C1C(=O)c2c([nH]c(C(=O)OCCSC)c2C)CC1C` (centres undefined), the activity change, negative = inhibition entry was “inactive”.

On to `CC(C)(C)[Si](OCC[C@@H]1C[C@@]1(C)[C@@H](NP(=O)(c1ccccc1)c1ccccc1)c1ccccc1)(c1ccccc1)c1ccccc1`, for which the activity change, negative = inhibition entry is “inactive”.

`COc1ccc(-c2oc3cc(OC)ccc3c2C(=O)c2ccc(C#N)cc2)cc1`: the activity change, negative = inhibition entry is “inactive”.

For `CCOC(=O)c1c(C)[nH]c(C)c1C(=O)CSc1nc(N)cc(N)n1`, the activity change, negative = inhibition entry is “inactive”.
